Assay results from the supplement of paper PMC12819154, “High-throughput peptide-centric local stability assay extends protein–ligand identification to membrane proteins, tissues and bacteria” (Nature Structural & Molecular Biology, 2025).

These targets were tested with Nc1ncnc2c1ncn2[C@@H]1O[C@H](COP(=O)(O)OP(=O)(O)OP(=O)(O)O)[C@@H](O)[C@H]1O [adenosine 5'-triphosphate] (assay: log2 fold change of tryptic peptide abundance, ligand vs vehicle (limited proteolysis) (log2 ratio); higher = more trypsin-susceptible (destabilized)). Conditions: ligand concentration: 5 mM; sample: E. coli desalted lysate; replicate design: treated before aliquoting.
Procedure: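 HT-PELSA: desalted E. coli K-12 BW25113 lysate (with 12 mM MgCl2) incubated with 5 mM ATP (pH 7) or water for 30 min at 25 C, then a 4 min trypsin pulse at 22 C. Peptides were quantified by DIA-MS (4 replicates). Value is the peptide log2 fold change (treated/control); negative = stabilized. Scale: negative = ligand-stabilized region.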
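Also: lysate desalted by size exclusion to strip endogenous ATP, peptide intensities built from DIA-NN precursor signals, and peptides missing any value discarded before comparison.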

Which log2 fold change does the source give for “UniProt P75968 (peptide sequence: HLIIKPLSR, peptide start residue: 102)” here?
The log2 fold change was -1.04.

How did the log2 fold change turn out when “UniProt P26365 (peptide sequence: SATGASVWVLSNR, peptide start residue: 277)” was run?
The log2 fold change was -0.606.

Which log2 fold change does the source give for “UniProt P76245 (peptide sequence: TPFVAHPALHS, peptide start residue: 331)” here?
The log2 fold change was 1.1.

“UniProt P25740 (peptide sequence: HYAAFER, peptide start residue: 123)” was tested. Which log2 fold change did it give?
The log2 fold change was -0.355.

“UniProt P23862 (peptide sequence: KRIQHQDFER, peptide start residue: 111)” was tested. Which log2 fold change did it give?
The log2 fold change was 1.03.

Which log2 fold change does the source give for “UniProt P76034 (peptide sequence: DAPCEVILLGGVYQKK, peptide start residue: 127)” here?
The log2 fold change was -0.81.

With “UniProt P0C0T5 (peptide sequence: WTSAQLLRPQALDLVSR, peptide start residue: 130)” as the target, how does the log2 fold change read?
The log2 fold change was 0.388.

How did the log2 fold change turn out when “UniProt P0DPP7 (peptide sequence: NKYLNSTR, peptide start residue: 41)” was run?
The log2 fold change was 0.633.

Which log2 fold change does the source give for “UniProt P52612 (peptide sequence: DRGQHVLLIMDSLTR, peptide start residue: 262)” here?
Its log2 fold change is -1.35.

How did the log2 fold change turn out when “UniProt P39177 (peptide sequence: FEEHLQHEAQER, peptide start residue: 58)” was run?
Its log2 fold change is -2.59.

How did the log2 fold change turn out when “UniProt P0A7D4 (peptide sequence: EMKELEDR, peptide start residue: 83)” was run?
The log2 fold change was -1.78.

Which log2 fold change does the source give for “UniProt P39410 (peptide sequence: HIAQEMPEKIR, peptide start residue: 422)” here?
Its log2 fold change is -1.96.

With “UniProt P77689 (peptide sequence: INSLAMPVKNEVCDTR, peptide start residue: 270)” as the target, how does the log2 fold change read?
The log2 fold change was 1.09.

With “UniProt P0A6B4 (peptide sequence: QLAIFNTFCEGKPGQR, peptide start residue: 174)” as the target, how does the log2 fold change read?
The log2 fold change was 0.707.

Which log2 fold change does the source give for “UniProt P76542 (peptide sequence: VAEDWFATR, peptide start residue: 108)” here?
Its log2 fold change is -0.902.

With “UniProt P21170 (peptide sequence: TLLTQFR, peptide start residue: 619)” as the target, how does the log2 fold change read?
The log2 fold change was 0.611.

“UniProt P77775 (peptide sequence: TGVVLAPDGGILGK, peptide start residue: 163)” was tested. Which log2 fold change did it give?
Its log2 fold change is -0.725.

“UniProt P76938 (peptide sequence: RVHAQVMDYLTNGIPERPAR, peptide start residue: 137)” was tested. Which log2 fold change did it give?
The log2 fold change was 0.412.

“UniProt P07862 (peptide sequence: AWTTLGCK, peptide start residue: 244)” was tested. Which log2 fold change did it give?
Its log2 fold change is -0.633.

“UniProt P76543 (peptide sequence: NSQLGWCR, peptide start residue: 147)” was tested. Which log2 fold change did it give?
Its log2 fold change is -0.802.

For “UniProt P0AG14 (peptide sequence: VNNLSEQYK, peptide start residue: 44)”, which log2 fold change is on record?
The log2 fold change was -0.765.

“UniProt P32141 (peptide sequence: ASGGFAMLAVDQR, peptide start residue: 12)” was tested. Which log2 fold change did it give?
The log2 fold change was -0.432.

“UniProt P08194 (peptide sequence: AEQELTAK, peptide start residue: 235)” was tested. Which log2 fold change did it give?
The log2 fold change was -0.739.

How did the log2 fold change turn out when “UniProt P04993 (peptide sequence: YLDLLQAR, peptide start residue: 418)” was run?
The log2 fold change was -1.02.

How did the log2 fold change turn out when “UniProt P0AAS7 (peptide sequence: LEGWSESGAQAK, peptide start residue: 20)” was run?
Its log2 fold change is -0.938.

“UniProt P37024 (peptide sequence: LVVDCAQER, peptide start residue: 286)” was tested. Which log2 fold change did it give?
The log2 fold change was -0.502.

How did the log2 fold change turn out when “UniProt P0ACW6 (peptide sequence: FMSLFDKHNK, peptide start residue: 19)” was run?
Its log2 fold change is -0.425.

For “UniProt P08201 (peptide sequence: LIVSEDNK, peptide start residue: 359)”, which log2 fold change is on record?
Its log2 fold change is 1.35.

“UniProt P37344 (peptide sequence: ETLLNYR, peptide start residue: 215)” was tested. Which log2 fold change did it give?
Its log2 fold change is -1.98.

Which log2 fold change does the source give for “UniProt P39099 (peptide sequence: SRIATTEPGTK, peptide start residue: 330)” here?
Its log2 fold change is 0.877.

Which log2 fold change does the source give for “UniProt P08660 (peptide sequence: RNQTLLTLHSLNMLHSR, peptide start residue: 306)” here?
Its log2 fold change is -0.461.
